Assay [1] in a line: antimalarial activity against Dd2 strain (AID 2302;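 active = growth inhibition above 50% at the single 2 µM test dose, taken to imply half-maximal potency below 2 µM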;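 also: 0% = DMSO untreated growth and 100% = chloroquine plus artemisinin killed control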). Particulars: P. falciparum Dd2 in RBCs, LDH growth readout, 72 h; at 2 µM; active compounds read high.
The nature of assay [2]: HepG2 cytotoxicity, primary screen, cytotoxicity control for P. falciparum antimalarial project, cell-based, ATP luminescence (AID 2303;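 active = inhibition above 50%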;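 also: 0% = DMSO wells and 100% = digitonin-killed cells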). Particulars: HepG2 viability, 24-48 h, at 10 µM, active compounds read high.
Assay [3] has as its target L-lactate dehydrogenase (Plasmodium falciparum (isolate CDC / Honduras)) (UniProt Q27743). The assay can be described thus: PfLDH activity inhibition – cell lysate, 3D7 strain, counter-screen for P. falciparum growth inhibition project (AID 2304).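 Also: 0% = vehicle and 100% = reference inhibitor.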 The settings on record: P. falciparum 3D7 crude extract, LDH APAD/NBT absorbance; at 2 µM; active compounds read high. (In general: Counterscreens check selectivity or assay interference.)

Assay [4] in a line: inhibition of 3D7 malaria parasite growth – strain 3D7 (AID 2306).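 Also: 0% = DMSO wells and 100% = chloroquine plus artemisinin control wells.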 The settings on record: P. falciparum 3D7 erythrocytic growth, LDH absorbance, 72 h; at 2 µM; active compounds read high.
Assay [5] deals with Calcium-dependent protein kinase 1 (Plasmodium falciparum (isolate 3D7)) (UniProt P62344). Briefly: PfCDPK1 kinase inhibitors, biochemical, TCAMS library (AID 1159585; cut-off not given, nearly all actives have IC50 up to about 0.98 µM;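 also: inhibitors leave more ATP so luminescence rises with inhibition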). The settings on record: recombinant PfCDPK1, Kinase-Glo ATP depletion luminescence. (In general: In Kinase-Glo more light means more ATP remaining.)
For assay [6], the target named is Plasmodium falciparum protein kinase 6 (PK6, PF3D7_1337100) (UniProt Q8IDW1). Briefly: PfPK6 kinase inhibitors, biochemical, TCAMS library (AID 1159586). The settings on record: recombinant PfPK6, Kinase-Glo ATP depletion luminescence.
For assay [7], the target named is Protein kinase 7 (PK7), Plasmodium falciparum 3D7 (PF3D7_0213400) (UniProt Q7YTF7). Briefly: inhibition of Plasmodium PK7 catalytic activity – biochemical, TCAMS antimalarial set, Kinase-Glo luminescence (AID 1159587). Particulars: recombinant PfPK7, Kinase-Glo ATP depletion luminescence.
In assay [8] the target is Calcium-dependent protein kinase 4 (Plasmodium falciparum (isolate 3D7)) (UniProt Q8IBS5). The assay can be described thus: PfCDPK4 kinase inhibitors, biochemical, TCAMS library (AID 1159588; cut-off not given, nearly all actives have IC50 up to about 0.91 µM). Particulars: recombinant PfCDPK4, Kinase-Glo ATP depletion luminescence.

This is an account of results in PubChem BioAssay.

For orientation: inhibition means the change of the read-out against control, counted positive when it falls.

Structures are written as SMILES. A number with no mark means an inactive call. For some of these results: Entries with a potency or affinity are not part of this list. The source made the active and inactive calls. Unless noted, no rule for the calls is given here.

Sequence of Calcium-dependent protein kinase 1 (Plasmodium falciparum (isolate 3D7)) (P62344 whole entry, looked up): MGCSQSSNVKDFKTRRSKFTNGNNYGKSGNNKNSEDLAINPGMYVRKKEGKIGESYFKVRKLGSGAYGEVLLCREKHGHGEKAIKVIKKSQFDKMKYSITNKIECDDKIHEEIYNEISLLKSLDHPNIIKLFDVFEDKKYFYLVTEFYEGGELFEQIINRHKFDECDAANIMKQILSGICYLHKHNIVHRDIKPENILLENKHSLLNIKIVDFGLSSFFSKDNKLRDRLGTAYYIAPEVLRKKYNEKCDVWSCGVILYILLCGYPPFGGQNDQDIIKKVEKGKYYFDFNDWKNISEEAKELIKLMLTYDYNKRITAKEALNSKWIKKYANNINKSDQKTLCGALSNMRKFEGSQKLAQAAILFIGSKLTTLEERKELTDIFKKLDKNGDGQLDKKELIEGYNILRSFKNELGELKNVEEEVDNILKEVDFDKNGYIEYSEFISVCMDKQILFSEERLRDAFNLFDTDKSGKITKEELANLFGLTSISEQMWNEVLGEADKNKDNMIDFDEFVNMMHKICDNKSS
Sequence of Plasmodium falciparum protein kinase 6 (PK6, PF3D7_1337100) (Q8IDW1 1-305): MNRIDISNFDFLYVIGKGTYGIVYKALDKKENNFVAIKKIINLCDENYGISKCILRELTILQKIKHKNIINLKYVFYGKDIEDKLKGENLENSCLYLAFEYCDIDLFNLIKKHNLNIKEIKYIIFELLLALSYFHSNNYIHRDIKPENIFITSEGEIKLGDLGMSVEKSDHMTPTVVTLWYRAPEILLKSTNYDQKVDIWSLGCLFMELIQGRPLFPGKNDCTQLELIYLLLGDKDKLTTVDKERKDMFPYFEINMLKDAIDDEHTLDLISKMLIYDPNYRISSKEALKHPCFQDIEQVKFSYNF
Sequence of Calcium-dependent protein kinase 4 (Plasmodium falciparum (isolate 3D7)) (Q8IBS5 whole entry, looked up): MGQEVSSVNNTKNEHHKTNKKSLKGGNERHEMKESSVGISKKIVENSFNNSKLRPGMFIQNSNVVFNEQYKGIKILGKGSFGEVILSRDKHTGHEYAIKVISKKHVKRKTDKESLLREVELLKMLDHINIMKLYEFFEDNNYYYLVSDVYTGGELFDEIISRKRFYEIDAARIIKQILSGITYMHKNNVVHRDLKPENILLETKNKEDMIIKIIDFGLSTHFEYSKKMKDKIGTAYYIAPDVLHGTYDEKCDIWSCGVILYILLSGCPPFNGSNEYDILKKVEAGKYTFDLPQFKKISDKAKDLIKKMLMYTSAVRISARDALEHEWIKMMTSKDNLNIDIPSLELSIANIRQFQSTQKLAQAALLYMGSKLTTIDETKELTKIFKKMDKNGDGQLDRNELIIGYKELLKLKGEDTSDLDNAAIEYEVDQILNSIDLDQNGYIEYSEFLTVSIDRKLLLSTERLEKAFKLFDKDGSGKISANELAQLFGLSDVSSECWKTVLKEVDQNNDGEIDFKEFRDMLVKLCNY
Sequence of Protein kinase 7 (PK7), Plasmodium falciparum 3D7 (PF3D7_0213400) (Q7YTF7 1-343): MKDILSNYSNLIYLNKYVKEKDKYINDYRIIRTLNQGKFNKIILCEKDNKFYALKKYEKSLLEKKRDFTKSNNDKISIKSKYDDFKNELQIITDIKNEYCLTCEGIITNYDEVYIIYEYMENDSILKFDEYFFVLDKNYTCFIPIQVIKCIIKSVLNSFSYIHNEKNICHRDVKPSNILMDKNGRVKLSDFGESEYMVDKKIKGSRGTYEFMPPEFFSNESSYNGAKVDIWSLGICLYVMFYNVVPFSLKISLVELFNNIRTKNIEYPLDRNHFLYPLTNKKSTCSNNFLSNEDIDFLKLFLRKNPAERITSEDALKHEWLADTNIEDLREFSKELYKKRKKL
Sequence of L-lactate dehydrogenase (Plasmodium falciparum (isolate CDC / Honduras)) (Q27743 whole entry, looked up): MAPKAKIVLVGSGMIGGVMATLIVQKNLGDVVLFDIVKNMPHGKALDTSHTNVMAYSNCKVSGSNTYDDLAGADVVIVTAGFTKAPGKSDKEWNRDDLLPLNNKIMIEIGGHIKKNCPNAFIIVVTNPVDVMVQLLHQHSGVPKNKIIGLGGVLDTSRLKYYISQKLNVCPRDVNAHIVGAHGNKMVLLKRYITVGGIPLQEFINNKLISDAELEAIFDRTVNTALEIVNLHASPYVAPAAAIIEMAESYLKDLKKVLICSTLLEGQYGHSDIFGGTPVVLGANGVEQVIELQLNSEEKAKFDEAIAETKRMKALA

In the case of `CN1CCN(CCCN(Cc2cccc(-c3ccc(CNCc4ccc5c(c4)OCO5)cc3)c2)C(=O)Nc2ccccc2)CC1`, the values for the growth inhibition in assay [1] and in assay [4] were 69% (active) and 98% (active), respectively. In addition, the figures for the inhibition in assay [2] and in assay [3] were 39% and 4%, respectively. The outcome in assay [5], in assay [6], in assay [7] and in assay [8] was inactive.

For `COc1ccc2c(NN=Cc3cccc([N+](=O)[O-])c3)ccnc2c1`, the growth inhibition in assay [1] was 99% (active); in assay [4], 101% (active). Further, the inhibition is -10% in assay [2] and 5% in assay [3]. Further, the result in assay [5], in assay [6], in assay [7] and in assay [8] was inactive.

On to `O=S(=O)(/C=C/c1ccccc1)N(Cc1ccc(-c2ccc(CNCCc3ccccc3)cc2)cc1)CC1CCCCN1` (stereo not given), for which the growth inhibition in assay [1] was 96% (active); in assay [4], 100% (active). For the same compound, the inhibition in assay [2] is 99% (active); in assay [3] it was -2%. Besides, the result in assay [5], in assay [6], in assay [7] and in assay [8] was inactive.

With `Cc1cccc(OCCCCON2C(N)=NC(N)=NC2(C)C)c1C`, the growth inhibition in assay [1] is 95% (active); in assay [4], 97% (active). The inhibition in assay [2] is 65% (active); in assay [3], -3%. Further, the outcome in assay [5], in assay [6], in assay [7] and in assay [8] was inactive.

Regarding `O=C(Nc1cccc(CN2CCCN(Cc3ccc(O)cc3)CC2)c1)c1cccc(C(F)(F)F)c1`, the growth inhibition was 71% (active) in assay [1] and 101% (active) in assay [4]. The inhibition in assay [2] is 9%; in assay [3], 3%. Besides, the outcome in assay [5], in assay [6], in assay [7] and in assay [8] was inactive.

As for `CCCc1cc(N2CCC(N(CC)CC)C2)nc(Nc2ccc(OC)cc2)n1` (stereo not given), the growth inhibition in assay [1] was 4%; in assay [4], 90% (active). For the same compound, the inhibition was 9% in assay [2] and 4% in assay [3]. Further, the result in assay [5], in assay [6], in assay [7] and in assay [8] was inactive.

For the compound `CN(C)c1ccc(CN2CCC(NC(=O)c3ccc(-c4cccc(Cl)c4)s3)CC2)cc1`, the growth inhibition was 44% in assay [1] and 93% (active) in assay [4]. For the same compound, the inhibition is 65% (active) in assay [2] and -3% in assay [3]. Moreover, the outcome in assay [5], in assay [6], in assay [7] and in assay [8] was inactive.

With `CCCCc1ccc(C(=O)NC2CCN(C[C@H](O)c3ccnc4ccc(OC)cc34)CC2)cc1`, the growth inhibition in assay [1] is 22%; in assay [4], 91% (active). For the same compound, the inhibition in assay [2] is 24%; in assay [3] it was -1%. Moreover, the result in assay [5], in assay [6], in assay [7] and in assay [8] was inactive.

Turning to `NS(=O)(=O)c1cccc(-c2ccc3nccc(-c4cccc(S(N)(=O)=O)c4)c3c2)c1`, the values for the growth inhibition in assay [1] and in assay [4] were 99% (active) and 98% (active), respectively. Also, the inhibition is 40% in assay [2] and 4% in assay [3]. Moreover, the outcome in assay [5], in assay [6], in assay [7] and in assay [8] was inactive.

In the case of `c1ccc(-c2cc(NCCCn3ccnc3)nc(-c3cccnc3)n2)cc1`, the results for the growth inhibition in assay [1] and in assay [4] were 6% and 84% (active), respectively. The inhibition was 15% in assay [2] and 0% in assay [3]. Further, the outcome in assay [5], in assay [6], in assay [7] and in assay [8] was inactive.

`COc1cc(C(=O)NC2CCc3ccccc32)cc(Cl)c1OC` (stereo not given): the growth inhibition in assay [1] is 60% (active); in assay [4] it was 85% (active). Also, the results for the inhibition in assay [2] and in assay [3] were 12% and -4%, respectively. For the same compound, the outcome in assay [5], in assay [6], in assay [7] and in assay [8] was inactive.

Consider `CCCCOc1ccc(C(O)C(CN2CCCCC2)c2ccccc2)cc1` (stereo not given), for which the growth inhibition in assay [1] is 84% (active); in assay [4], 90% (active). The results for the inhibition in assay [2] and in assay [3] were 7% and 3%, respectively. Also, the result in assay [5], in assay [6], in assay [7] and in assay [8] was inactive.

Consider `COc1ccc2nccc(NN=Cc3cccc([N+](=O)[O-])c3)c2c1`, for which the results for the growth inhibition in assay [1] and in assay [4] were 98% (active) and 100% (active), respectively. The results for the inhibition in assay [2] and in assay [3] were 4% and -8%, respectively. The result in assay [5], in assay [6], in assay [7] and in assay [8] was inactive.

With `Cc1cccc2[nH]c(-c3cccc(-c4cccc(NC(=O)C5CC(=O)Nc6ccccc65)c4)c3)nc12` (stereo not given), the growth inhibition in assay [1] was 25%; in assay [4], 85% (active). Further, the inhibition in assay [2] was 13%; in assay [3], 0%. Besides, the result in assay [5], in assay [6], in assay [7] and in assay [8] was inactive.

Consider `Cc1cc(-c2ccnc(Nc3cccc(C#N)c3)n2)cc(C)c1O`, for which the figures for the growth inhibition in assay [1] and in assay [4] were 54% (active) and 88% (active), respectively. Also, the inhibition in assay [2] is 50% (active); in assay [3], 5%. The result in assay [5], in assay [6], in assay [7] and in assay [8] was inactive.

As for `CCOC(=O)c1ccc(NC(=O)NCCCC2CCCN(CCCCCNC(=O)/C=C/c3ccc(Cl)c(Cl)c3)C2)cc1` (stereo not given), the results for the growth inhibition in assay [1] and in assay [4] were 30% and 96% (active), respectively. Moreover, the figures for the inhibition in assay [2] and in assay [3] were 14% and -2%, respectively. Moreover, the result in assay [5], in assay [6], in assay [7] and in assay [8] was inactive.

Regarding `O=C(Nc1ccc(Cl)c(Cl)c1)Nc1ccc2nccc(N3CCNCC3)c2c1`, the growth inhibition in assay [1] is 62% (active); in assay [4], 99% (active). Also, the inhibition in assay [2] was 18%; in assay [3], -6%. Besides, the outcome in assay [5], in assay [6], in assay [7] and in assay [8] was inactive.

On to `Cc1ccc2c(O)c([N+](=O)[O-])c(=O)[nH]c2c1`, for which the growth inhibition was -1% in assay [1] and 98% (active) in assay [4]. Further, the inhibition in assay [2] was 3%; in assay [3], -4%. Further, the result in assay [5], in assay [6], in assay [7] and in assay [8] was inactive.

On to `COc1ccc2nc(-c3ccc(C(=O)NCCCN4CCN(c5cc(Cl)ccc5OC)CC4)cc3)[nH]c2c1`, for which the growth inhibition in assay [1] was 53% (active); in assay [4] it was 97% (active). Besides, the figures for the inhibition in assay [2] and in assay [3] were -2% and 1%, respectively. Also, the result in assay [5], in assay [6], in assay [7] and in assay [8] was inactive.

Regarding `COc1ccccc1NC(=O)Nc1cccc(-c2ccc(-c3nc4ccc(C(F)(F)F)cc4[nH]3)cc2)c1`, the figures for the growth inhibition in assay [1] and in assay [4] were 76% (active) and 100% (active), respectively. Moreover, the inhibition in assay [2] is 28%; in assay [3], 5%. Moreover, the outcome in assay [5], in assay [6], in assay [7] and in assay [8] was inactive.
